DAX1 inh-1 – inhibits human nuclear receptor DAX1 | HEK293 Gal4-DAX1 luciferase reporter, luminescence | inhibition, % at 6.75 µM | 340,000 compounds, 0.99% hits;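 active means inhibition above the mean over all tested compounds plus 3 SD, cut at about 4.2% in these data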;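 further: 0% = DAX1-transfected cells with DMSO and 100% = empty-vector control cells with DMSO; inhibition shows as a rise in luminescence from relieved DAX1 repression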
Target sequence (P51843 207-470 limits assumed): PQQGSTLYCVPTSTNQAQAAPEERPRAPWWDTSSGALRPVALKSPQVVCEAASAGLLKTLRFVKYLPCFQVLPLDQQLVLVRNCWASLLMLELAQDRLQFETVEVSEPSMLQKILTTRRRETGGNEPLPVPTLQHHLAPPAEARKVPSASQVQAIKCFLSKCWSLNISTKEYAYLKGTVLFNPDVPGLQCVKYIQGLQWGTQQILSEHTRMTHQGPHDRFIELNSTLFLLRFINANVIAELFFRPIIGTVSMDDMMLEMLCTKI
DAX1 inh-2 – DAX1 (NR0B1) inhibition, primary screen; 370,000 compounds, 1.1% hits; AID 652010; HEK293T StAR-luciferase reporter, SF-1/DAX-1 repression relief; inhibition, % at 6.8 µM;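 active means inhibition above the mean over all tested compounds plus 3 SD, cut at about 3.6% in these data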;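 further: 0% = DAX-1 cells with DMSO and 100% = cells lacking DAX-1 with DMSO; higher inhibition means more luminescence from relief of DAX-1 repression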
SMARCA2 activ – activators of SMARCA2 function. MG213 cells, MMTV-luciferase reporter, dexamethasone, overnight. activation, % at 9.1 µM. 370,000 compounds, 1% hits. AID 652017; in the data active means activation above about 7.8%;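 further: 0% = vehicle wells and 100% = reference activator wells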
ssDAF-12 act – activates DAF-12 receptor from parasite S. stercoralis | HEK293 ssDAF-12/GRIP1 lit1-tk-luc reporter, luminescence; % of 3 µM dafachronic acid response | activation, % at 6.8 µM | 370,000 compounds, 1% hits;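 active means activation above the mean over all tested compounds plus 3 SD, cut at about 0.9% in these data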;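 further: 0% = DMSO-only wells and 100% = 3 µM delta7-dafachronic acid wells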
hgDAF-12 ag – hgDAF-12 agonism, primary luciferase screen. HEK293 GAL4-hgDAF12 UAS-luciferase reporter, agonist luminescence; normalized to butyrate control. activation, % at 6.8 µM. 370,000 compounds, 1.8% hits. AID 687014;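 active means activation above a cutoff set at the mean of all screened compounds plus 3 SD, cut at about 10% in these data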;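 further: 0% = DMSO wells and 100% = sodium butyrate wells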
hcDAF-12 act – activates DAF-12 receptor from parasite H. contortus; HEK293 hcDAF-12 lit1-tk-luc reporter, luminescence; 0% DMSO, 100% Δ7-dafachronic acid; activation, % at 6.8 µM; 370,000 compounds, 1.4% hits; AID 652067;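 active means activation above the mean of all tested compounds plus 3 SD, cut at about 5.5% in these data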;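 further: 100% = response to 3 µM Δ7-dafachronic acid high control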
DAX1 inh confirm – NR0B1 (human) inhibition, confirmation; shares compounds with DAX1 inh-2; HEK293T StAR-promoter luciferase reporter, SF-1/DAX-1 repression; inhibition, % at 6.8 µM; 2,400 compounds, 87% hits; AID 652134;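 active means inhibition above the average of every tested compound plus 3 SD, cut at about 3.8% in these data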;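 further: 0% = DAX-1 cells with DMSO and 100% = no DAX-1 control cells with DMSO; active compounds raise luminescence by relieving repression of the StAR reporter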
Target sequence (P51843 whole entry, looked up): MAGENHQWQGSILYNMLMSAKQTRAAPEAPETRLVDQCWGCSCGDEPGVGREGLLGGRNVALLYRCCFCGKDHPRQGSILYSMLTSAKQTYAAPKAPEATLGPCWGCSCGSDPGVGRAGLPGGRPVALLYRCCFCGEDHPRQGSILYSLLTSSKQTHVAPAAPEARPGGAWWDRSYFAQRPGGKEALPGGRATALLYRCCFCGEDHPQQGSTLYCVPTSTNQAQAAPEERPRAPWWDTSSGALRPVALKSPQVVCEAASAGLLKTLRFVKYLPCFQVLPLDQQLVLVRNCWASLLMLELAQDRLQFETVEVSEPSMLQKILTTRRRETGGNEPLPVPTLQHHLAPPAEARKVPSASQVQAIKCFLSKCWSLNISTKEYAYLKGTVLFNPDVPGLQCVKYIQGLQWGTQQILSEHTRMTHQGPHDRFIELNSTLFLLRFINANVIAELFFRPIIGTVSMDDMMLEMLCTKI
SF1 mutant ctr – nonselective inhibitor or artifact in SF-1 mutant DAX1 counter-screen; inhibition, % at 6.8 µM; 2,400 compounds, 78% hits; HEK293 StAR-luciferase, SF-1 AF2 mutant, luminescence; shares compounds with DAX1 inh-2;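 active means inhibition above the mean of all tested compounds plus 3 SD, cut at about 3% in these data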;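 further: 0% = DAX-1 transfected cells with DMSO and 100% = cells without DAX-1 with DMSO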
SMARCA2 act conf – confirmation of SMARCA2 (BRM) function activators; 3,500 compounds, 30% hits; shares compounds with SMARCA2 activ; MG213 cells, MMTV-luciferase with dexamethasone, luminescence, overnight; MG213 cells expressing E1A, Rb sequestered; DMSO wells 0%, reference activator 100%; AID 652260; activation, % at 9.1 µM;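 active means activation above its plate's cutoff, the mean activation of tested wells plus 3 SD, cut at about 7.9% in these data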
GAL4-VP16 Luc – counter-screen for SMARCA2 activators: GAL4-VP16 luciferase reporter activation; shares compounds with SMARCA2 activ; HEK293 GAL4-VP16 pG5luc reporter, luciferase luminescence; scaled: DMSO wells 0%, SAHA wells 100%; activation, % at 9.1 µM; 3,500 compounds, 41% hits; AID 686939;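 active means activation above the solvent-only control well mean plus 3 SD, averaged across control plates, cut at about 5.2% in these data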
Active calls of the source: *; . = no result given; ! = repeats disagree. Only some compounds are listed: those with a hit (about 4.8% of all), similar ones and a draw of the others.

SMILES	DAX1 inh-1	DAX1 inh-2	SMARCA2 activ	ssDAF-12 act	hgDAF-12 ag	hcDAF-12 act	DAX1 inh confirm	SF1 mutant ctr	SMARCA2 act conf	GAL4-VP16 Luc
CCn1c(SCC(=O)NN=Cc2c(C)nn(-c3ccccc3)c2C)nnc1-c1ccc(OC)c(OC)c1	.	-1.8	-1.2	-1.9	-0.3	-1.2	.	.	.	.
COc1ccc(OC)c(-c2cc(C(=O)NCCCn3ccnc3)no2)c1	-0.7	-0.7	-2.0	-1.6	-1.0	-1.1	.	.	.	.
COc1ccc(/C=N/Nc2nccnc2Cl)cc1	-1.5	5.9*	8.7*	0.2	12.1*	5.5	13.9*	8.7*	4.6	11.5*
O=C(CSc1ccc(-c2nc3ccccc3[nH]2)cn1)Nc1ccc2c(c1)OCCO2	2.7	.	.	.	.	.	.	.	.	.
CC[C@H](C)C(=O)O[C@H]1C[C@@H](C)C=C2C=C[C@H](C)[C@H](CC[C@@H]3C[C@@H](O)CC(=O)O3)[C@H]21	0.4	5.2*!	8.2*!	-1.0	1.0	-0.3	2.4	0.1	6.2	0.4
CN1CCN(c2ccc(-c3cccc(NC(=O)COc4ccccc4)c3)nn2)CC1	1.0	10.2*	8.4*	0.9	13.0*	4.7	7.2*	2.2	5.8	12.5*
Cc1ccc(O)c(C2=NCCNC(C(F)(F)F)=C2)c1	0.3	0.1	1.9	-0.6	-0.9	-1.2	.	.	.	.
O=C(Nc1ncc(Cc2ccccc2)s1)C1CCCO1 (configuration not stated)	-0.2	8.3*	12.4*	0.8	12.5*	4.1	10.9*	4.8*	10.6*	8.6*
O=C(Nc1nnc(C2CC2)s1)C1COc2ccccc2O1 (configuration not stated)	1.5	5.7*	12.2*	-0.8	12.0*	3.0	11.4*	5.5*	6.9	14.4*
O=c1c(Br)c(N2CCCCC2)cnn1-c1ccccc1	4.5*	4.6*	8.7*	-0.6	13.2*	3.4	10.5*	8.3*	9.8*	9.0*
Cc1ccc(S(=O)(=O)N(C)[C@H]2C[C@H]3c4cc(-c5ccc6c(c5)OCO6)ccc4CCN3C[C@H]2[C@H](C)O)cc1	.	0.6	-2.6	-0.7	-3.1	-0.6	.	.	.	.
CN(C)c1ccc(C=C2C=Cc3ccccc32)cc1	3.5	4.8*	9.3*	0.3	13.1*	6.2*	14.8*	8.0*	3.5	10.6*
Cc1nc2ccc(S(=O)(=O)NCC(=O)NCc3ccccc3C)cc2s1	.	-0.7	-0.5	-1.4	-0.2	-1.3	.	.	.	.
CCOc1cnc(-c2ccccc2F)o1	2.2	0.1	-2.0	-0.9	-1.8	1.1	.	.	.	.
COc1ccccc1C(=O)NCCC(=O)NC1CCC(C)CC1 (configuration not stated)	1.1	8.7*	10.2*	0.5	7.8	3.6	10.3*	4.6*	5.4	-0.3
COCCNc1c(-c2cc3ccc(C)c(C)c3[nH]c2=O)nc2ccccn12	-0.1	4.9*	10.1*	-0.9	10.4	2.6	6.1*	3.3*	17.9*	6.4*
C=C[C@@]1(C)CC(=O)[C@]2(O)[C@@]3(C)[C@@H](O)CCC(C)(C)[C@@H]3[C@H](O)[C@H](OC(C)=O)[C@@]2(C)O1	0.7	9.6*	20.6*	-1.6	-10.7	-4.6	22.2*	-5.7	20.7*	25.0*
CC(C)(C)c1cc(NC(=O)c2cccc([N+](=O)[O-])c2)no1	1.1	.	.	.	.	.	.	.	.	.
CC(=O)Nc1ccc(-c2ccnc3c2CC(C(=O)NCCc2ccccc2)O3)cc1 (configuration not stated)	.	0.2	-3.4	-0.9	-1.1	-1.0	.	.	.	.
COC(=O)c1c(-c2cccnc2)csc1NC(=O)c1ccc2c(c1)OCO2	0.8	8.2*	9.4*	-0.2	6.2	3.0	12.1*	6.8*	7.1	15.3*
COCCNC(=O)C(=O)N/N=C/c1cccs1	1.6	0.5	-2.5	-0.3	2.2	2.8	.	.	.	.
O=c1cc(-c2ccccc2)oc2cc(O)c(O)c(O)c12	1.9	5.5*	8.3*	-1.4	10.4	3.5	9.6*	5.1*	9.4*	12.6*
Nc1ccc(S(=O)(=O)Nc2cnc3c(Cl)cccc3n2)cc1	2.5	5.7*	9.1*	-0.5	-2.5	-1.2	5.2*	-1.1	30.7*	4.8
O=C(Nc1ccccc1F)N1CCc2ccccc2C1	1.6	6.4*	10.4*	0.0	7.3	3.0	6.8*	7.1*	2.0	8.0*
c1ccc(CSc2nc3ncccn3n2)cc1	1.1	6.8*	8.7*	-0.2	9.7	2.2	8.4*	4.8*	12.2*	8.8*
SMILES	DAX1 inh-1	DAX1 inh-2	SMARCA2 activ	ssDAF-12 act	hgDAF-12 ag	hcDAF-12 act	DAX1 inh confirm	SF1 mutant ctr	SMARCA2 act conf	GAL4-VP16 Luc
C/C(CC(=O)Nc1ccc(Cl)cc1C(F)(F)F)=N\NC(N)=S	.	-0.6	-3.8	-1.5	-0.6	-0.2	.	.	.	.
COC(=O)CSc1nc(-c2cccs2)ccc1C#N	4.0	5.9*	11.1*	1.8*	11.9*	6.5*	9.9*	8.2*	12.8*	8.0*
COc1ccc(C(=O)N=c2sc3c(C)ccc(OC)c3n2C)cc1	3.8	4.8*	9.2*	0.4	12.9*	5.0	3.2	-3.7	7.2	9.8*
COc1ccc2c(C)cc(=O)oc2c1	0.4	0.0	-3.0	-1.2	-1.0	-2.1	.	.	.	.
O=C1N[C@@H](Cc2ccccc2)C(=O)N2[C@H]1CSCCS2(=O)=O	.	0.1	2.9	-0.9	-1.4	-0.1	.	.	.	.
O=C(Nc1ccc2nc3n(c(=O)c2c1)CCCCC3)c1ccccn1	1.9	4.8*	8.2*	-0.2	12.9*	2.4	9.1*	4.7*	2.6	10.2*
Cc1c(Cc2ccccc2)c(=O)oc2c(C)c(OC(C)C(=O)NCC3CCC(C(=O)O)CC3)ccc12 (configuration not stated)	3.1	0.9	2.9	-1.0	-2.8	0.6	.	.	.	.
COc1ccc(S(=O)(=O)N2CCCCCC2)c2ccccc12	.	0.1	-0.6	-1.2	0.4	-0.2	.	.	.	.
